40 compounds from PubChem BioAssay (Tox21) can be followed below.

SMILES strings stand for the structures. Unmarked numbers belong to inactive results. Calls of active or inactive are those of the source. Calls follow the shape of the dose curve; as a rule, active = well fitted activation curve with a large enough effect in the repeat runs; inconclusive = weak or mixed curves; inactive = flat fitted curve, though single readings scatter.
% is scaled to controls: 0 for no effect and ±100 for the full control effect.

The assay in a line: Caspase-3/7 induction in CHO-K1 cells by small molecules, qHTS assay (AID 1346980). Also: nearly all actives have a fitted effect of over 15% in size. To be noted: CHO-K1 caspase-3/7 induction, Caspase-Glo luminescence, 17 h; series mostly up to 92.4 µM. From the text:
National Center for Advancing Translational Sciences [NCATS]
NIH Chemical Genomics Center [NCGC]
U.S. Environmental Protection Agency [EPA]
National Institutes of Environmental Health Sciences [NIEHS]
National Toxicology Program [NTP]
Apoptosis is a process of programmed cell death and plays a central role in the development of multicellular organisms. It is a highly regulated process and induces cell death by activating caspases, which are the members of cysteine aspartic acid-specific protease (caspase) family. Caspases involved in apoptosis are classified by their mechanism of action as initiator caspases (caspase-2, -8, -9 and -10) and executioner caspases (caspase-3, -6, and -7). Inhibition of apoptosis results in number of cancers, autoimmune diseases, inflammatory diseases and viral infection. To identify small molecule compounds that induce apoptosis, a homogeneous, luminescent Caspase-Glo 3/7 assay was used. Wild type CHO-K1 cells were used to screen Tox21 libraries for identifying caspase-3/7 activity inducers.
CHO-K1 cells were dispensed at 1,500 per well in 5uL of culture medium into white solid bottom 1536-well plates (Corning Life Sciences, Corning, NY) using a Multidrop Combi (Thermo Scientific, Waltham, MA) dispenser. The assay plates were incubated at 37 C and 5% CO2 for 5hr, and then 23nL of compounds dissolved in DMSO and positive control were transferred using a Pintool station (Wako, San Diego, CA). The assay plates were incubated at 37C and 5% CO2 for 17hr. For caspase-3/7 activity read, 4uL of Caspase-Glo 3/7 reagent (Promega Corporation, Madison, WI) was added to each well of the assay plates using Flying Reagent Dispenser (FRD, Aurora Discovery, San Diego, CA) and incubated the assay plates at room temperature for 30min. The luminescence signal was quantified using a ViewLux plate reader (Perkin Elmer, Shelton, CT).
(In qHTS, concentration-response curves come from the screen itself.)
Take `CC(=O)O[C@H](CC(=O)[O-])C[N+](C)(C)C`: the outcome was inactive.

For the compound `Cc1ccc(Nc2ccc(O)c3c2C(=O)c2ccccc2C3=O)cc1`, the outcome was inactive.

`CCCCNc1ccccc1`: the compound was classed as inactive.

On to `CCCCOCC(C)OCC(C)O` (stereo not given), for which the call was inactive.

Consider `CCC(=O)/C=C/c1ccc(OC)cc1`, for which the compound was called inactive.

For `O=C(O)c1ccccc1S`, the call was inactive.

As to `N#CCc1ccccc1[N+](=O)[O-]`, the compound was called inactive.

For the compound `CCCCCCCCCCCl`, the compound was called inactive.

In the case of `CCc1cc(S(=O)(=O)O)c2cc(C(C)C)cccc1-2`, the compound was classed as inactive.

Consider `CCCCCCCCCCCCCCCCCC(=O)OCCCCCCCCCCCCCC(C)C`, for which the outcome was inactive.

Turning to `C=C(C)C(=O)NCCC[N+](C)(C)C`, the compound was classed as inactive.

For `Nc1ncnc2c1ncn2Cc1c(F)cccc1Cl`, the compound was called inactive.

Take `CC(C)(C)N(CCO)CCO`: the outcome was inactive.

Consider `CC(C)CCOC(=O)CC(C)C`, for which the compound was classed as inactive.

For `NC(=O)c1c(Cl)cccc1Cl`, the compound was called inactive.

With `CC12CCC(CC1=O)C2(C)C` (stereo not given), the outcome was inactive.

In the case of `O=[N+]([O-])c1ccc(Oc2ccc([N+](=O)[O-])cc2)cc1`, the compound was classed as inactive.

For `Cc1c(F)cc2c(=O)c(C(=O)O)cn3c2c1CCC3C` (stereo not given), the result was inactive.

On to `C(=C(c1ccccc1)c1ccccc1)c1ccccc1`, for which the outcome was inactive.

Take `CC/C=C\C#N`: the outcome was inactive.

On to `Oc1cc(O)c2c(c1)O[C@H](c1ccc(O)c(O)c1)[C@H](O)C2`, for which the compound was classed as inactive.

`CC(C)[C@H](N)C(=O)OCCOCn1cnc2c(=O)[nH]c(N)nc21`: the call was inactive.

For `Nc1[nH]c(=O)ncc1F`, the call was inactive.

In the case of `Cc1ccccc1Br`, the result was inactive.

Turning to `C1CCCCCCCCCCC1`, the caspase-3/7 activation was 0.0072% [at 19 µM].

`CC(=O)c1ccc(C)cc1`: the call was inactive.

`CC(=O)N[C@@H](CCC(N)=O)C(=O)O`: the outcome was inactive.

For `N#CC1(O)CCCCC1`, the compound was classed as inactive.

Regarding `C#CC(C)(O)CC(C)C` (stereo not given), the compound was classed as inactive.

Turning to `CC1=CC(=O)CCC1`, the call was inactive.

In the case of `COc1ccc(NC(C)=O)cc1`, the outcome was inactive.

As for `OC[C@H]1O[C@@H]2O[C@H]3[C@H](O)[C@@H](O)[C@@H](O[C@H]4[C@H](O)[C@@H](O)[C@@H](O[C@H]5[C@H](O)[C@@H](O)[C@@H](O[C@H]6[C@H](O)[C@@H](O)[C@@H](O[C@H]7[C@H](O)[C@@H](O)[C@@H](O[C@H]8[C@H](O)[C@@H](O)[C@@H](O[C@H]9[C@H](O)[C@@H](O)[C@@H](O[C@H]1[C@H](O)[C@H]2O)O[C@@H]9CO)O[C@@H]8CO)O[C@@H]7CO)O[C@@H]6CO)O[C@@H]5CO)O[C@@H]4CO)O[C@@H]3CO`, the compound was called inactive.

Regarding `CNc1ncnc2nc[nH]c12`, the result was inactive.

Turning to `CC1(C)SC(C)(C)SC(C)(C)S1`, the result was inactive.

Consider `COC(=O)CCCC(=O)O`, for which the outcome was inactive.

As for `c1ccc2cnncc2c1`, the outcome was inactive.

Regarding `CCN(CC)S(=O)(=O)c1ccc(C(=O)O)cc1`, the result was inactive.

`OC/C=C/c1ccccc1`: the result was inactive.

As to `CO[Si](OC)(OC)OC`, the compound was called inactive.

Consider `O=[N+]([O-])c1ccc(CCO)cc1`, for which the compound was classed as inactive.
